Mtb betalactam: beta-lactam sensitization of Mtb H37Rv; M. tuberculosis H37Rv growth with meropenem, percent inhibition; inhibition, % at 25 µM; 330,000 compounds, 0.27% hits; AID 434955; call rule not given here;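 also: growth measured after seven days incubation then overnight dye step; 0% = bacteria only wells and 100% = bacteria with antibiotic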
Rv3671c inh: inhibits the M. tuberculosis serine protease Rv3671c | inhibition, % at 5.96 µM | 320,000 compounds, 0.048% hits; in the data active = inhibition above about 38%;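 also: extracellular domain of Rv3671c used as enzyme; 0% = enzyme with DMSO and 100% = no enzyme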
Mtb FBA inh: inhibits M. tuberculosis FBA enzyme; purified M. tuberculosis FBA, fluorescence read-out; inhibition, % at 1 µM; 360,000 compounds, 2.3% hits; AID 588726; in the data active = inhibition above about 27%;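 also: 0% = vehicle and 100% = reference inhibitor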
Target sequence (P9WQA3 whole entry, looked up): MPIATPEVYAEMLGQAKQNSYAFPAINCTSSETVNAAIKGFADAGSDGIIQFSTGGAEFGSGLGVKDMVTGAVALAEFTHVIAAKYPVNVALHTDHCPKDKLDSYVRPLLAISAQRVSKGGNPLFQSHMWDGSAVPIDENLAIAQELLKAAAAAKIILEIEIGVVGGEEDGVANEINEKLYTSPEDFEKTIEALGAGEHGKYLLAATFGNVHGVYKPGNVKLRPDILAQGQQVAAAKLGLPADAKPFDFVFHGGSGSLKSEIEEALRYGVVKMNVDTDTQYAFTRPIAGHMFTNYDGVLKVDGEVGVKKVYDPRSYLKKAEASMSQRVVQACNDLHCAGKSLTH
GDH-TPI inh: GDH-TPI coupled enzyme inhibition counter-screen. GDH-TPI coupled enzyme counterscreen, NADH absorbance. inhibition, % at 4.8 µM. 360,000 compounds, 1.2% hits; in the data active = inhibition above about 30%;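 also: 0% = DMSO wells and 100% = wells lacking the enzyme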
UGM FP inh: blocks M. tuberculosis UGM enzyme | P9WIQ1 | purified UGM, fluorescence polarization probe displacement | inhibition, % at 10 µM | 320,000 compounds, 0.06% hits; in the data active = inhibition above about 10%, passing the limit was not always enough; inconclusive = no clear call, values can overlap the other calls
The depositor's hits bear a star; u = inconclusive; x = not tested or not shown; + = active, no number. In the library only some 3.5% were active in any assay of this set; here they are far more common.

SMILES | Mtb betalactam | Rv3671c inh | Mtb FBA inh | GDH-TPI inh | UGM FP inh
COc1ccc(-c2cc(C(=O)NCCCN3CCOCC3)c3ccccc3n2)cc1OC | -11 | -5 | 8 | 17 | x
CC(C)OC(=O)C(C)Nc1n[nH]c(=S)[nH]c1=O (configuration not stated) | x | x | 6 | 9 | x
COC(=O)c1ccc2nc(-c3ccco3)c(Cc3ccc(OC)cc3C)n2c1 | x | x | -5 | x | x
N#Cc1ncc(N=Cc2ccc(N(CCCl)CCCl)cc2)s1 | x | x | -1 | 52* | x
O=C(CN1CCN(S(=O)(=O)N2CCOCC2)CC1)Nc1cc(Cl)cc(Cl)c1 | 2 | -6 | 11 | 5 | 2
CCCCC(CC)COC(=O)C(C#N)=C(c1ccccc1)c1ccccc1 (configuration not stated) | -1 | 4 | -4 | 3 | -1
O=C(NCc1cccs1)c1cnc2sccn2c1=O | 2 | -6 | 2 | 45* | 2
COc1ccc(-c2c(-c3cc(OC)cc(OC)c3)n(C)c3ccc(-c4ccc5cc[nH]c5c4)cc23)cc1 | 0 | 4 | 114* | 35* | 5
CCn1c(=NC(=O)CN2C(=O)CCC2=O)sc2c(OC)ccc(OC)c21 | -10 | -2 | 2 | 21 | -1
CNc1cncc(-c2ccc(C)cc2)n1 | x | x | 197* | 15 | x
COc1cc(-c2cc(C(=O)Nc3ccc(N4CCOCC4)cc3)c3ccccc3n2)cc(OC)c1OC | -4 | 6 | -2 | 42* | -2
COc1cc2sc3cc(NCCCN4CCOCC4)ccc3c(=O)c2cc1OC | 81 | -11 | 34* | 24 | 1
Cn1c(C(=O)N2COCC2(C)C)cc2c(=O)n3ccccc3nc21 | -4 | 6 | + | -4 | 0
Clc1cccc(-c2ccc(/C=N/n3cnnc3)o2)c1 | -2 | -8 | 0 | 50* | 0
CC(C)(C)OC(=O)C[C@@H]1C/C=C\C[C@@H](CC(=O)NCCO)C(=O)N2CCC[C@H]2COC1=O | -4 | -4 | -1 | -2 | 0
COCCCNc1nc2nonc2nc1N(C)CC1CCCN1C (configuration not stated) | -4 | 2 | 1 | 36* | -2
CC(=O)Nc1ccc(NC(=O)C(C)OC(=O)c2ccc(S(=O)(=O)N3CCCCC3)cc2)cc1 (configuration not stated) | 2 | -35 | 1 | 8 | -3
COc1ccc(OC)c(NC(=O)C2CCN(S(=O)(=O)c3cccs3)CC2)c1 | -2 | -1 | 0 | 9 | 2
COc1ccccc1C(CNC(=O)CNC(=O)c1ccc(C)c(C)c1)N1CCCC1 (configuration not stated) | -6 | 4 | 1 | 2 | 3
Cc1cc(C)nc(NC(=O)/C=C/c2ccc3c(c2)OCO3)c1 | 4 | -8 | 13 | 40* | -3
O=C(COc1ccc(S(=O)(=O)NC2CCCCC2)cc1)NCc1ccccn1 | 7 | 12 | 2 | 7 | -2
O=C(OCC(=O)N1CCC(Cc2ccccc2)CC1)c1ccccc1O | 94 | -2 | -1 | 6 | -1
CC(C)=CCn1c2ccc(NC(=O)Nc3cccnc3)cc2c(=O)n1C | x | x | 141* | 1 | x
Nc1nc(SCC(=O)N2CCCC2)[nH]c(=O)c1NC(=O)c1cccs1 | -9 | 0 | -1 | 9 | -1
Cc1c(CC(=O)NCCCO)c(=O)oc2cc3c(cc12)CCC(C)(C)O3 | -6 | 5 | 183* | 22 | 0
SMILES | Mtb betalactam | Rv3671c inh | Mtb FBA inh | GDH-TPI inh | UGM FP inh
NC(=O)c1cc(Cc2ccccc2)sc1NC(=O)c1ccco1 | 52 | -9 | 3 | 39* | -5
CC(=O)c1ccc(-c2ccc(C(=O)N3CCC(C(N)=O)CC3)o2)cc1 | -8 | -4 | 118* | 30 | 5
Cn1cccc1/C=N/NC(=O)C(O)c1ccccc1 (configuration not stated) | -3 | 1 | -3 | 31* | 1
Cc1cc(=O)oc2cc(OC(=O)CCN3C(=O)c4ccccc4C3=O)ccc12 | 48 | -12 | + | 6 | 1
Cc1ccc(-n2c(=O)c(C#N)cc3c(=O)n4ccccc4nc32)cc1 | 9 | 3 | 149* | 3 | 0
CCOc1cc(/C=C/C(=O)c2ccc(O)cc2)ccc1OCC(=O)N(C)C | -10 | -7 | -3 | 47* | 0
Cc1ccc2cc3cc(C(=O)NCCCN4CCCC4)oc3nc2c1 | 4 | -5 | 127* | 38* | 1
N=c1n(CCN2CCCC2)c2ccccc2n1CC(O)c1ccco1 (configuration not stated) | -2 | -2 | 2 | 6 | 41*
COc1cc(/C=N/N=C2/C(=O)Nc3ccccc32)ccc1O | 3 | 9 | -7 | 16 | 2
CN1CCc2c(C#N)c(N3CCCCC3)nc(NCc3ccccc3)c2C1 | -9 | 3 | 5 | 8 | -1
O=C(c1ccncc1)c1ccc(N2CCN(C3CC(=O)N(Cc4cccs4)C3=O)CC2)cc1 (configuration not stated) | 3 | 8 | -4 | 38* | 1
O=[N+]([O-])c1cc(-c2ccc(/C=N/c3nc4ccccn4c3-c3ccco3)o2)ccc1Cl | 10 | 6 | -1 | 37* | -1
CCN(CC)c1ccc(/C=N/NC(=S)NCc2ccccc2)c(O)c1 | 0 | 18 | 7 | 24 | 0
Cc1cc(=O)oc2cc(O[C@@H]3O[C@H](CO)[C@H](O)[C@H](O)[C@H]3O)ccc12 | -7 | -7 | 7 | 6 | 3
O=C1OCCN1C(=O)[C@H]1[C@H](c2ccc(F)cc2)C(c2ccccc2)=NN1c1ccccc1 | x | x | 13 | 10 | x
CCCN1CCN(CCCNC(=O)c2cc3c(s2)-c2ccccc2OC3)CC1 | 2 | -9 | + | 30 | -1
Cc1c(CCO)c(=O)n2c([nH]c3ccccc32)c1C#N | -1 | -12 | + | 16 | -4
CC(=O)Oc1ccc(/C=N/NC2=NS(=O)(=O)c3ccccc32)cc1 | 12 | -3 | -1 | 35* | 4
COc1ccc2sc(-c3ccc(S(C)(=O)=O)cc3)c(C#CCO)c2c1 | 2 | -26 | 21 | 34* | -2
Cc1ccn(C)c(=N)c1 | -2 | -4 | 2 | 6 | 1
COc1ccc2cc3cc(C(=O)NCCC(C)C)oc3nc2c1 | 0 | 4 | 134* | 15 | 3
CC(C)c1nc(SCC(=O)c2c[nH]c3ccccc23)n[nH]1 | -3 | -5 | 5 | 10 | 0
COc1ccc2ccccc2c1/C=N/NC(=S)Nc1cc(S(=O)(=O)N2CCOCC2)ccc1N1CCOCC1 | -2 | -14 | 1 | 5 | 0
CC(=O)c1cccc(NC(=O)Cn2cnc(S(=O)(=O)N3CCOCC3)c2)c1 | -1 | 2 | 0 | -2 | 1
Cc1cccc(C(=O)N(C)c2nnc(-c3ccncc3)s2)c1 | 7 | -1 | 0 | 6 | 2
COC(=O)c1c(C)oc(C)c1S(=O)(=O)N1CCOCC1 | -8 | 5 | 0 | 9 | 0
O=C(NNC(=O)c1cc2cc3ccccc3nc2s1)c1ccc(F)cc1 | -4 | -29 | 5 | 34* | 0

Screening results as filed in PubChem.
